Biological target: TELO2
Assay: pooled miR-30 sensor sort-seq; sequence = guide strand
Conditions: shRNA
Also: reference of the scale not given here.

Sequence	sensor-assay potency score (higher = more potent)
TCCATCAGCACTGCCAGCCGGC	-1.21
ATCATCGCTGTCCAGGTCCGAG	-1.37
TTCATCAGCCGGAAGCTGGGGC	0.0431

Biological target: TFAP4
Assay: as above
Conditions: shRNA

Sequence	sensor-assay potency score (higher = more potent)
TTCTCTCCGTCTGTGTGGGGGA	-0.652
TTCCCGCTCCAGCTTCTCCTGG	-1.47
TCGTCCTCCCAGATGTCCGGGG	-0.989
TTCACGATGACAGCTCGCCGCT	-1.34
TTGAGGGACTGGAATCCCGCGT	-0.113
TTGGCAAGGCTACAGAGCCCTC	-1.54
TTGCTGTTGGCGATCTCCCGCC	-0.484
TGCTGAGCTTCTCTCCGTCTGT	-0.432
TACATGTGGGCCTCCAGCGAGC	-1.01
AATCACCTTGAGCTTTTCCGGG	-1.02
ATCACCTTGAGCTTTTCCGGGT	-0.563
TTCGTCCTTGTCCTCTGCCCGC	-1.28
